Broadly, the AC50 is the concentration at which the activity in the assay is half-maximal.

The source made the active and inactive calls. How the source made its calls: active means hit-call score of the fitted dose curve at least 0.9, where 1 is the maximum; inactive means score below 0.9.

The source of these data is PubChem BioAssay (EPA / NIEHS).

A short description of experiment [1]: BSK_hDFCGF_SRB: Viability Assessment in the BioMAP Diversity Plus: hDFCGF Assay (AID 2283061).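 Further: cells exposed to compound for 24 h before the read.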 As to conditions: primary human foreskin fibroblasts. The gist of the method: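 Cells were dosed with test chemical, cultured 24 h, fixed with 10% TCA, then stained with 0.1% SRB and read at 560 nm. The fibroblasts were human foreskin primary cells, and DMSO served as baseline.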

Read-out in experiment [2]: TIMP metallopeptidase inhibitor 1 (TIMP1), TIMP1 (gene 7076)
As to the kind of experiment: BSK_hDFCGF_TIMP1: BioMAP Diversity Plus: hDFCGF Assay for TIMP metallopeptidase inhibitor 1 (TIMP1) Biomarker Activity (AID 2283062). As to conditions: primary human foreskin fibroblasts; actives raise or lower the signal. A digest of the protocol: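 Fibroblasts from human foreskin are treated with test chemical and harvested at 24 h. TIMP-1 is quantified by ELISA, and gain or loss of signal is scored against DMSO.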

Read-out in experiment [3]: Monokine induced gamma interferon (MIG), CXCL9 (gene 4283)
The experiment is described as follows: BSK_hDFCGF_MIG: BioMAP Diversity Plus: hDFCGF Assay for Monokine induced gamma interferon (MIG) Biomarker Activity (AID 2283063). The following applies: primary human foreskin fibroblasts; actives raise or lower the signal. A digest of the protocol: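 MIG signal, determined by ELISA, reflects 24 h chemical exposure of human skin primary fibroblasts. DMSO serves as negative control and baseline.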

Read-out in experiment [4]: Matrix Metallopeptidase 1 (MMP1), MMP1 (gene 4312)
As to the kind of experiment: BSK_hDFCGF_MMP1: BioMAP Diversity Plus: hDFCGF Assay for Matrix Metallopeptidase 1 (MMP1) Biomarker Activity (AID 2283064). The following applies: primary human foreskin fibroblasts; actives raise or lower the signal. The gist of the method:
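MMP1 levels quantified by ELISA 24 h after dosing human dermal fibroblast cultures, with parallel SRB total-protein staining for overt cytotoxicity. Data fitted in both directions against DMSO baseline.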

Read-out in experiment [5]: Vascular cell adhesion molecule 1 (VCAM1), VCAM1 (gene 7412)
As to the kind of experiment: BSK_hDFCGF_VCAM1: BioMAP Diversity Plus: hDFCGF Assay for Vascular cell adhesion molecule 1 (VCAM1) Biomarker Activity (AID 2283065).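 On AC50: VCAM-1 protein level quantified by ELISA after 24 h chemical exposure.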 As to conditions: primary human foreskin fibroblasts; actives raise or lower the signal. The gist of the method: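 Cells are dosed, cultured for 24 h, then VCAM-1 is quantified by ELISA; signal increases and decreases are both fitted relative to DMSO.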

Read-out in experiment [6]: Plasminogen activator inhibitor-1 (PAI1), SERPINE1 (gene 5054)
The experiment is described as follows: BSK_hDFCGF_PAI1: BioMAP Diversity Plus: hDFCGF Assay for Plasminogen activator inhibitor-1 (PAI1) Biomarker Activity (AID 2283066). The following applies: primary human foreskin fibroblasts; actives raise or lower the signal. A digest of the protocol:
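ELISA readout of PAI-1 from primary human skin fibroblast cultures, 24 h after compound addition. Gain or loss of signal was fitted bidirectionally against DMSO baseline.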

Read-out in experiment [7]: Interferon-gamma inducible Protein 10 (IP10), CXCL10 (gene 3627)
As to the kind of experiment: BSK_KF3CT_IP10: BioMAP Diversity Plus: KF3CT Assay for Interferon-gamma inducible Protein 10 (IP10) Biomarker Activity (AID 2283068). As to conditions: primary human keratinocytes with fibroblasts; actives raise or lower the signal. A digest of the protocol:
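ELISA read-out of IP-10 after 24 h chemical dosing of human skin primary co-culture (keratinocytes, foreskin fibroblasts). Gain or loss of signal relative to DMSO, bidirectional curve fit.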

A short description of experiment [8]: BSK_KF3CT_SRB: Viability Assessment in the BioMAP Diversity Plus: KF3CT Assay (AID 2283069).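 Further: total protein by sulforhodamine B staining as a cytotoxicity measure.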 The following applies: primary human keratinocytes with fibroblasts. The gist of the method: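 Cytotoxicity was gauged by SRB staining (0.1% SRB, 10% TCA fixation, 560 nm) of parallel cultures at 24 h. The cells were primary human skin keratinocytes co-cultured with fibroblasts, and activity was fitted in both directions against DMSO.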

Read-out in experiment [9]: Interleukin-1 alpha (IL1a), IL1A (gene 3552)
As to the kind of experiment: BSK_KF3CT_IL1a: BioMAP Diversity Plus: KF3CT Assay for Interleukin-1 alpha (IL1a) Biomarker Activity (AID 2283070). The following applies: primary human keratinocytes with fibroblasts; actives raise or lower the signal. The gist of the method:
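IL-1a was detected by ELISA 24 h after chemical treatment of a co-culture of human skin keratinocytes and foreskin fibroblasts. Gain or loss of signal was fitted against the DMSO baseline.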

For the molecule `c1ccc(Oc2ccccc2)cc1`, the result in experiment [1], in experiment [2], in experiment [3], in experiment [4], in experiment [5] and in experiment [6] was inactive. Besides, the result in experiment [8] was inactive. Further, the results for the AC50 in [7] and in experiment [9] were 34.6 µM (active) and 20 µM (active), respectively.
Regarding `CC(C)(C)CC(C)(C)c1ccc(OCCOCC[N+](C)(C)Cc2ccccc2)cc1`, the AC50 is 6.6 µM (active) in [1]; 5 µM (active) in [2]; 7.5 µM (active) in experiment [3]; 5 µM (active) in experiment [4]; 6.9 µM (active) in [5]; 5 µM (active) in [6]. Further, the AC50 in experiment [7] was 7.61 µM (active); in experiment [8], 6.61 µM (active); in experiment [9] it was 8.08 µM (active).
`C[C@@H]1CCN(C(=O)[C@H](CCCN=C(N)N)NS(=O)(=O)c2cccc3c2NC[C@H](C)C3)[C@@H](C(=O)O)C1`: the result in [1], in experiment [2], in [3], in experiment [4], in experiment [5] and in experiment [6] was inactive. Also, the outcome in [7], in experiment [8] and in experiment [9] was inactive.
For the molecule `IC(I)I`, the result in experiment [1], in experiment [2], in experiment [3], in [4], in [5] and in experiment [6] was inactive. In addition, the outcome in experiment [7], in experiment [8] and in [9] was inactive.
Regarding `CCCCCC(C=O)=Cc1ccccc1`, the AC50 in [1] was 31.5 µM (active); in experiment [4] it was 0.146 µM (active); in [5], 20 µM (active); in [7] it was 30.4 µM (active); in experiment [8] it was 36.5 µM (active); in [9] it was 20 µM (active). Besides, the result in [2], in [3] and in experiment [6] was inactive.
Take `CN(C)C(=O)Nc1ccc(Oc2ccc(Cl)cc2)cc1`: the result in experiment [1], in experiment [2], in [3], in experiment [4], in experiment [5] and in [7] was inactive. The outcome in experiment [8] and in experiment [9] was inactive. Besides, the AC50 in [6] is 0.016 µM (active).
Turning to `CCCCCCCCCCCCCCCC(=O)OC/C=C(C)/C=C/C=C(C)/C=C/C1=C(C)CCCC1(C)C`, the result in experiment [1], in experiment [3], in experiment [4], in experiment [5], in experiment [7] and in [8] was inactive. Besides, the result in experiment [9] was inactive. The AC50 was 0.846 µM (active) in [2] and 3.97 µM (active) in [6].
In the case of `C1=CC2C3C=CC(C3)C2C1` (stereo not given), the outcome in [1], in experiment [2], in experiment [3], in experiment [4], in experiment [5] and in experiment [6] was inactive. Also, the result in [7], in experiment [8] and in experiment [9] was inactive.
Take `CCN(CC)C(=O)N(CC)CC`: the outcome in [1], in experiment [2], in [3], in experiment [4], in [5] and in [6] was inactive. For the same molecule, the result in [7], in experiment [8] and in experiment [9] was inactive.
Take `Clc1cc(Cl)c(-c2c(Cl)c(Cl)cc(Cl)c2Cl)cc1Cl`: the AC50 was 14.7 µM (active) in experiment [1]; 10 µM (active) in experiment [2]; 18.5 µM (active) in experiment [4]; 14.5 µM (active) in [5]; 2.94 µM (active) in experiment [6]; 15.5 µM (active) in experiment [7]. Moreover, the AC50 in experiment [8] is 13.7 µM (active); in experiment [9] it was 2.95 µM (active). Also, in experiment [3], the result was inactive.
